For 109 molecules, outcome results are on record in PubChem BioAssay AID504882 (Broad Institute, 2011).

In all, about 1,200 compounds went through this assay and about 290 (24%) were called active. Roughly 9% stayed inconclusive and do not appear here. How the calls were made is not given here. The list is a sample of the results. Measured potencies and affinities stand elsewhere.

This test is described as follows: cytotoxicity in EBV lymphoblastoid cells, dose response, cytotoxicity control, cell-based, plate reader, cherry-picks, set 2 (AID 504882). To be noted: EBV lymphoblastoid cells (LCL) viability; series mostly up to 19.5 µM.
For the molecule `O=C(N/N=C(/CC(=O)c1cccs1)C(F)(F)F)c1ccc(O)cc1`, the molecule was classed as inactive. The value for `CCC(C)[C@H](NC(=O)NCc1cccnc1)C(=O)OC` (some centres undefined) was “inactive”.

As for `Cc1cccc(C)c1NC(=O)CN(C)C(=O)c1ccc(-c2cccc(C(F)(F)F)c2)o1`, the call was inactive.

Take `O=C(CN1C(=O)c2ccccc2S1(=O)=O)c1ccc(F)c(F)c1`: the result was inactive.

`COc1ccc(-n2c(SCC(=O)Nc3ccc4c(c3)OCO4)nc3c(c2=O)SCC3)cc1`: the outcome was inactive. The value for `Cc1ccnc(NC(=O)CCC(=O)c2cccs2)c1` was “inactive”; that for `COc1ccc(C(=O)Nn2c(SCC(=O)NC3CCCCC3)nc3ccccc3c2=O)cc1` was “inactive”; that for `NC(=O)CC(NC(=O)c1ccccc1)c1ccc(NC2CCN(Cc3ccccc3)CC2)c([N+](=O)[O-])c1` (centres undefined) was “inactive”. In the case of `Cc1cccc(Cn2cc(SCC(=O)Nc3nccs3)c3ccccc32)c1`, the call was inactive. The value for `COC(=O)c1c(O)ccc(Oc2ccccc2)c1C(=O)OC` was “inactive”. The value for `COc1ccc2oc(C(=O)NCCc3ccccc3)c(C)c2c1` was “inactive”; that for `COc1ccc(-n2c(SCC(=O)Nc3cc(C)on3)nc3c(c2=O)SCC3)cc1` was “inactive”. The value for `Cc1ccc(-n2ccc(=O)c(C(=O)Nc3ccc(S(=O)(=O)N4CCOCC4)cc3)n2)cc1` was “inactive”; that for `O=C1c2ccccc2C(Nc2cccnc2)N1Cc1ccccc1` (centres undefined) was “inactive”. For `COc1cc(/C=N/NC(=O)c2cccc(S(=O)(=O)N3CCOCC3)c2)cc(OC)c1O`, the result was inactive. The value for `COc1cc(C(=S)N2CCOCC2)cc(OC)c1OC(=O)c1ccc(F)cc1` was “inactive”; that for `O=C(NOCc1ccccc1)c1ccc(Cl)cc1Cl` was “inactive”.

`C[C@H]1C[C@H]2[C@@H]3CCC4=CC(=O)C=C[C@]4(C)[C@@]3(F)[C@@H](O)C[C@]2(C)[C@@]1(O)C(=O)CO`: the result was inactive. The value for `CC1CCC(NC(=O)CC2Oc3ccccc3NC2=O)CC1` (centres undefined) was “inactive”; that for `O=C1CN(C(=O)c2ccc(F)c(S(=O)(=O)N3CCOCC3)c2)c2ccccc2N1` was “inactive”. Turning to `CC(C)c1nnc(NC(=O)c2ccc(N3C(=O)CCC3=O)cc2)s1`, the molecule was classed as inactive. The value for `COc1cc2c(cc1OC)-c1cc(Nc3ccc4c(c3)OCCO4)nc(=O)n1CC2` was “inactive”; that for `CCCC(=O)NCCCc1nc2ccccc2[nH]1` was “inactive”; that for `COc1ccccc1C=NN=Cc1ccccc1O` was “inactive”.

For `COc1cccc(C(=O)Nc2nc3ccccc3[nH]2)c1`, the result was inactive.

In the case of `CCc1ccc(-c2nnn(CCC(=O)OC)n2)cc1`, the molecule was classed as inactive.

For the molecule `COc1cccc(C(=O)CC(=O)C(=O)Nc2ccc(C)cc2Cl)c1`, the outcome was inactive.

For the molecule `CCc1ccc(/C=C/C(=O)C2C(=O)c3ccccc3C2=O)cc1`, the result was inactive.

As to `O=C(OCc1ccccc1F)c1cc2ccccc2cc1O`, the molecule was called inactive. The value for `CCS(=O)(=O)c1nnnn1-c1ccccc1S(C)(=O)=O` was “inactive”. `C[C@H](NC(=O)N1CCn2c1nc1ccccc12)C(=O)NCC1CCCO1` (some centres undefined): the molecule was classed as inactive. On to `CCOC(=O)c1ccc(NC(=S)N2CCSC2c2ccc(OC)cc2)cc1` (centres undefined), for which the result was inactive. `COC(=O)c1[nH]c2cccc(C)c2c1NC(=O)CN1CCCc2ccccc21`: the call was inactive. The value for `CC(C)(C)c1nc2c(s1)CCc1onc(-c3ccc(Br)cc3)c1-2` was “inactive”; that for `Cc1nc2sc(C(N)=O)c(N)c2c2c1CCCC2` was “inactive”. The value for `O=C(Nc1ccc2c(c1)nc1n2CCSC1)c1ccco1` was “inactive”; that for `O=C(Nc1ccc(Cl)cc1)c1ccco1` was “inactive”; that for `CCOC(=O)C1=C(O)/C(=C/c2ccc(CNC(=O)C(=O)Nc3ccc(C)cc3)o2)N=C1C` was “inactive”. The value for `Nc1cc(=O)[nH]c(SCCSc2cc(Cl)ccc2Cl)n1` was “inactive”; that for `CC(C)(C)c1cc(C(=O)NNC(=O)Nc2cccc(Cl)c2)n(Cc2ccccc2)n1` was “inactive”.

As to `CC(=O)O[C@]1(C(C)=O)CC[C@H]2[C@@H]3C=C(C)C4=CC(=O)CC[C@@H]4[C@H]3CC[C@@]21C`, the call was inactive. The value for `O=C(O)c1ccccc1Nc1cccc(OCc2ccc3ccccc3n2)c1` was “inactive”; that for `c1ccc2c3c([nH]c2c1)C(C1CCCCC1)N(Cc1ncc[nH]1)CC3` (centres undefined) was “inactive”.

In the case of `O=C1c2ccccc2C(Nc2ccc(Cl)cc2)N1CCN1CCOCC1` (centres undefined), the result was inactive. The value for `Brc1ccc(-c2csc(N3CCCCCC3)n2)cc1` was “inactive”; that for `COc1cc(/C=C2\SC(=S)N(NC(=O)c3ccncc3)C2=O)ccc1O` was “inactive”; that for `CCc1nnc(NC(=O)c2cc(S(=O)(=O)N3CCN(CC)CC3)ccc2Cl)s1` was “inactive”.

For `COc1cc2c(=O)n(CC3CCCO3)c(=O)n(CC(=O)Nc3cccc(Cl)c3)c2cc1OC` (centres undefined), the molecule was called inactive. The value for `COc1ccc(NC(=O)N(CCN2CCCC2)Cc2cc3cc(OC)c(OC)cc3[nH]c2=O)cc1` was “inactive”; that for `Cc1cccc(C)c1NC(=O)CN(C)CC(=O)Nc1ccccc1Oc1ccccc1` was “inactive”; that for `Cc1ccc(C(=O)Nc2ccc3ncccc3c2)cc1` was “inactive”. The value for `O=C(O)c1c2c(nc3ccccc13)/C(=C/c1ccc(O)cc1)CC2` was “inactive”; that for `CSc1nc(C)cc(C)c1C#N` was “inactive”. The value for `CC1(C)CN(Cc2ccccc2)C(=O)[C@H]1CC(=O)Nc1ccccc1` was “inactive”. For `O=C(Cc1cccc2ccccc12)Nc1ccc(-c2cc3ccccc3oc2=O)cc1`, the molecule was called inactive.

In the case of `NC(=O)c1sc2nccc(Nc3ccccc3)c2c1N`, the molecule was called inactive. The value for `CCCCCC(=O)N1CCN(c2ccc(C(C)=O)cc2F)CC1` was “inactive”; that for `COc1ccc(C(c2c(C)n(C)n(-c3ccccc3)c2=O)c2c(C)n(C)n(-c3ccccc3)c2=O)c(OC)c1OC` was “inactive”; that for `CC(C)C(=O)Nc1ccc(C(=O)N/N=C/c2cc(Br)cc(Br)c2O)cc1` was “inactive”. The value for `CCSc1nc2ccc(OC)cc2cc1C#N` was “inactive”. The value for `COc1ccccc1C(=O)Nc1c[nH]c(=O)[nH]c1=O` was “inactive”. Consider `CN1OC[C@@H]2CN[C@H](c3ccc(-c4cc5ccccc5o4)cc3)C[C@@H]21`, for which the molecule was classed as inactive. The value for `O=C(O)CN1C(=O)/C(=C\c2ccccc2OCc2ccc(Cl)cc2Cl)SC1=S` was “inactive”; that for `S=C(N/N=C/c1ccc2ncccc2c1)Nc1cccnc1` was “inactive”; that for `COc1cc(/C=N/NC(=S)Nc2cccc(C(=O)O)c2)ccc1O` was “inactive”. The value for `OCCN(CCO)CC(O)COCCC12CC3CC(CC(C3)C1)C2` (centres undefined) was “inactive”; that for `O=C(Nc1cnc2ccccn2c1=O)c1ccc(Cl)cc1Cl` was “inactive”.

With `O=C(O)c1ccc(C=NN=C2c3ccccc3-c3ccccc32)cc1`, the molecule was called inactive.

With `CC(=O)c1ccc(N2CCN(c3ccnc4cc(Cl)ccc34)CC2)cc1`, the molecule was called inactive. As for `Cc1cc(C)c2sc(NC(=O)C3CC3)nc2c1`, the outcome was inactive.

As to `N#CC1=C(N)OC2=C(C(=O)CCC2)C12C(=O)N1CCCc3cccc2c31` (centres undefined), the call was inactive. In the case of `COc1ccc(-c2csc3ncnc(Sc4nnnn4C)c23)cc1`, the molecule was called inactive. The value for `Clc1ccc(-n2ncc3c(N4CCCC4)ncnc32)cc1` was “inactive”; that for `Cc1ccsc1-c1nc(CSCC(=O)N2CCN(c3ccccc3)CC2)c(C)o1` was “inactive”; that for `COc1cc(NC(=S)N2CCN(CCO)CC2)cc(OC)c1` was “inactive”. With `COc1ccc2cc(C(N)=O)/c(=N\NC(=O)c3ccccc3)oc2c1`, the molecule was called inactive.

Turning to `CCCN1C(=O)C2(SC(NC(C)=O)=NN2C(C)=O)c2cc(C)cc(C)c21` (centres undefined), the result was inactive. The value for `c1ccc(-c2nnc(-c3ccccn3)s2)nc1` was “inactive”; that for `Cc1cc(C)c(OCCn2ccnc2)c(C)c1` was “inactive”. The value for `COc1ccc(C=Cc2ccc3ccccc3n2)c(OC)c1` was “inactive”. The value for `C[C@@]12C(=O)N(Cc3ccccc3)CC(=O)N1[C@H](/C=C/c1ccccc1)[C@@H]1C(=O)N(c3ccccc3)C(=O)[C@@H]12` was “inactive”; that for `CCOC(=O)N1CCC(n2c(=S)[nH]c3ccccc3c2=O)CC1` was “inactive”.

As to `O=C1CC(c2ccccc2)Oc2ccccc21` (centres undefined), the call was inactive. The value for `C[C@@H](C(=O)Nc1ccc2c(c1)OCCO2)n1c(=O)[nH]c2ccccc2c1=O` was “inactive”; that for `CCCCOc1ccc2c(c1)/C(=C(\C(Cl)=C(Cl)Cl)[N+](=O)[O-])N2` was “inactive”. For the molecule `Cc1ccc(-n2cc(C(=O)c3ccccc3O)cn2)cc1`, the molecule was classed as inactive. The value for `COc1ccc(OC)c(S(=O)(=O)NC(C)CCc2ccccc2)c1` (centres undefined) was “inactive”. With `CC(C(=O)N=Nc1c(O)[nH]c2ccccc12)n1cnc2ccccc2c1=O` (centres undefined), the molecule was called inactive. The value for `COc1ccc(Cl)cc1NC(=O)CN(C)S(=O)(=O)c1cccs1` was “inactive”; that for `Cc1cc(C)cc(C(=O)NCCC(=O)NCc2cc(=O)n(C)c(=O)n2C)c1` was “inactive”. Consider `COc1ccc(S(=O)(=O)N2CCN(CC(=O)Nc3ccc(C)c(F)c3)CC2)cc1`, for which the molecule was called inactive. For the molecule `CCOC(=O)C1CCN(S(=O)(=O)Cc2ccccc2)C1=O` (centres undefined), the molecule was classed as inactive. Consider `Cc1cc(C)c(S(=O)(=O)Nc2nnc(CC(C)C)s2)c(C)c1`, for which the result was inactive. The value for `CC(=O)c1cc(C(=O)Nc2ccc(C(=O)O)cc2)oc1C` was “inactive”; that for `CCSc1nnc(NC(=O)CCn2c(=O)oc3ccccc32)s1` was “inactive”. The value for `COC(=O)CCCC[C@@H]1SC[C@@H](NC(=O)OC)[C@@H]1NC(=O)OC` was “inactive”; that for `COC(=O)c1ccccc1NC(=O)CSc1nnnn1C` was “inactive”. The value for `COc1ccc(N2C3=[N+](CC2(C)O)c2ccccc2CC3)cc1` (centres undefined) was “inactive”. Regarding `O=S(=O)(NC1c2cccc3cccc(c23)C1Sc1ncccn1)c1ccccc1` (centres undefined), the result was inactive. The value for `COc1ccc(CNC(=O)COC(=O)[C@@H]2CCCN2C(=O)c2cccs2)cc1` was “inactive”; that for `S=C(NCC1CCCCC1)Nc1ccc(Oc2ccccc2)cc1` was “inactive”; that for `O=C(c1noc2c1CCCC2)N1CCCCC1` was “inactive”. The value for `CCOc1ccc(NC(=O)c2cnsn2)cc1` was “inactive”; that for `CCOC(=O)c1cn2nc(N3CCCCC3)ccc2n1` was “inactive”; that for `COC(=O)c1ccc2nc(-c3ccc4c(c3)OCO4)cn2c1` was “inactive”. Regarding `CCOc1cc(/C=C2/C(=N)N3N=C(CC)SC3=NC2=O)ccc1OC(=O)c1ccco1`, the molecule was classed as inactive. The value for `COC(=O)c1ccc(CSc2nc3c(c(=O)n2-c2ccc(C)cc2)SCC3)o1` was “inactive”. On to `COC(=O)CSc1ncnc2c1sc1nc3c(cc12)COC(C)(C)C3`, for which the outcome was inactive.

For `CCOC(=O)CNC(=O)CSc1nnc(NC(=O)c2ccc(C)cc2)s1`, the outcome was inactive.
